Laboratory results reported in PubChem BioAssay (NCI).
Compounds without any hit were thinned out: in the full panel of roughly 83,000, 20% have a hit.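 Assay: single dose, 48 h. Readout: percent growth (0 = no net growth; negative = cell death). Active: <10.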 Unmarked numbers belong to inactive results. Activity calls are given as the source filed them.

Tests used:
Assay in all cases: NCI-60 one-dose screen, 48 h (100 = growth as untreated, 0 = no growth, -100 = all killed)
Settings in all cases: 10 µM unless noted
[1] = test system: HCT-15 colon
[2] = test system: HT29 colon
[3] = test system: SNB-75 CNS
[4] = test system: SNB-19 CNS
[5] = test system: U251 CNS
[6] = test system: PC-3 prostate
[7] = test system: SK-MEL-5 melanoma
[8] = test system: UACC-62 melanoma
[9] = test system: LOX IMVI melanoma
[10] = test system: SK-MEL-28 melanoma

Compound | growth [1] | growth [2] | growth [3] | growth [4] | growth [5] | growth [6] | growth [7] | growth [8] | growth [9] | growth [10]
CCCCCN1C=C/C(=C\C(=O)N(C)c2ccc(Br)cc2)c2ccccc21 | 102% | 91.6% | 91.6% | 99.6% | 92.4% | 97.3% | 97.9% | 93.7% | 87.6% | 105%
CC(C)(O)C1CCCN1C(=O)c1ccccc1I (stereo not given) | 98.7% | 95.4% | 100% | 78.2% | 98.3% | 80.7% | 92.9% | 64.3% | 101% | 105%
COc1ccc(C(=O)/C=C/c2cn(Cc3ccc(Cl)cc3)c3ccccc23)cc1 | 39.7% | 22.8% | 76.9% | 82.4% | 59.6% | 61.3% | 89.1% | 31.3% | 49.2% | 80.6%
COc1cc(/C=C/C(=O)c2ccc(Nc3ncnc4ccccc34)cc2)cc(OC)c1 | 45.7% | -38.1% (active) | 70.9% | 62% | 34.2% | 43.9% | 90.8% | 76.9% | 5.65% (active) | 86.3%
COc1cc(/C=C2\C(=O)N(Cc3ccc(Cl)cc3)c3ccccc32)cc(OC)c1OC | -37.7% (active) | 8.97% (active) | 12.5% | 50.3% | 3.6% (active) | 38.6% | 41.6% | 22.2% | -57.1% (active) | -42.6% (active)
O=c1[nH]c2c(s1)CCCC2CN1CCCCC1 (stereo not given) | 107% | 95.2% | 83.8% | 110% | 102% | 91.9% | 99.8% | 113% | 95.5% | 99.3%
COc1nc(N)nc(-n2c(-c3ccc(C)cc3)nc3ccccc32)c1NCc1ccc(C)cc1 | 94.8% | 94.7% | 75.5% | 86.5% | 83% | 65.7% | 96.8% | 64.4% | 87.8% | 107%
COc1ccc(Cc2nc3cc(OC)c(OC)cc3c(=O)[nH]2)cc1 | 29.8% | 62.9% | 107% | 81.7% | 77.8% | 86.4% | 90.8% | 77.6% | 61% | 79.3%
CCCCCCCCCCCC(=O)C(CCCCCCCCCC)C(=O)Nc1ccccc1 (stereo not given) | 115% | 94.7% | 101% | 101% | 99.4% | 92.6% | 97.9% | 91.5% | 93.5% | 108%
COc1cc2c(cc1[N+](=O)[O-])-c1ccc([N+](=O)[O-])cc1/C2=N/NC(N)=S | 72.3% | 48.7% | 48.7% | 58.8% | 47.1% | 58% | 63.1% | 36.4% | 43.5% | 95.4%
FC(F)(F)c1cccc(Oc2ccc(Nc3ncnc4ccc(OCCCN5CCOCC5)cc34)cc2Cl)c1 | -40.4% (active) | 5% (active) | 75.2% | 61.1% | 40.3% | 49.1% | 59.2% | 76.1% | -36% (active) | 21.3%
CCCCCCCCCCCCCCCC(=O)OC[C@@]1(O)C[C@@]23CC[C@@H]4C(C)(C)CCC[C@@]4(C)[C@@H]2CC[C@H]1C3 | 97.9% | 92.2% | 112% | 102% | 95.8% | 94.8% | 98.3% | 85.8% | 93.4% | 121%
Cc1ccc2[nH]c(=O)cc(-n3nncc3COc3ccc(C=O)cc3)c2c1 | 102% | 105% | 91.2% | 102% | 102% | 97.8% | 101% | 93.7% | 99.6% | 113%
Nc1c(C(=O)Nc2cccc3ccncc23)sc2nc3c(cc12)C(=O)CCC3 | 35.1% | 18.2% | 9.48% (active) | 32.9% | 48.3% | 52.9% | 3.47% (active) | 28.9% | 46.2% | 55.8%
COC(=O)CCCCCCCCC1(C)C=CC(C(C)O)=CC1 (stereo not given) | 105% | 99.9% | 106% | 107% | 98.5% | 97.6% | 99% | 107% | 96.7% | 119%
CCc1nc(C)cn1C(=O)OCc1nc2nc(Cl)nc(N3CCOCC3)c2[nH]1 | -28.1% (active) | -63.1% (active) | 1.78% (active) | 55.8% | -55.3% (active) | -63.5% (active) | -35.8% (active) | -88.4% (active) | -80.9% (active) | -89.6% (active)
Cc1cc(C)c(C=O)c(C)c1 | 107% | 98.8% | 83% | 102% | 101% | 79.9% | 99.8% | 108% | 96.8% | 110%
Cn1c(COC(=O)NCCN2CCOCC2)nc2c(N3CCOCC3)nc(-c3ccccc3)nc21 | -39.4% (active) | -58.1% (active) | -3.92% (active) | 48.7% | -52.5% (active) | -71.2% (active) | -93.6% (active) | -93.6% (active) | -87.2% (active) | -97.6% (active)
O=C(OCc1nc2nc(Cl)nc(N3CCOCC3)c2[nH]1)n1ccnc1 | -35.2% (active) | -55.2% (active) | -14.2% (active) | 62.9% | 1.06% (active) | -24.5% (active) | 20.1% | -80.4% (active) | -77.1% (active) | -36.5% (active)
c1ccc2c(-c3c4ccsc4cc4[nH]c5ccccc5c34)c[nH]c2c1 | 24.7% | 8.87% (active) | 20.3% | 48.5% | 38.7% | 36.1% | 31.9% | 44.8% | 26.9% | 48.9%
COc1ccc(-c2nc(N/N=C/c3cccc(Br)c3)nc(N3CCOCC3)c2C#N)cc1 | 7.3% (active) | 21.5% | -17.7% (active) | 93.4% | 52.4% | 47.8% | 72% | 84.4% | 91.3% | -8.47% (active)
COc1cccc2cc(-c3cc4ccccc4[nH]3)/c(=N/C(=S)Nc3ccc(C)cc3)oc12 | 72% | 86.3% | -8.91% (active) | 52.8% | 74.9% | 55.6% | 73.8% | 65.7% | 71.2% | 78.4%
Nc1ccccc1NC(=O)c1ccc(CN2CCC/C(=C\c3cccc(Cl)c3)C2=O)cc1 | 15.4% | 1.41% (active) | 16.5% | 24.3% | 13.7% | 17.7% | -41.9% (active) | 27.1% | 9.7% (active) | 48.2%
CCN(CC)CCCC(Nc1c2ccc(Cl)cc2nc2ccc(OC)cc12)c1ccc(Cl)cc1 (stereo not given) | -54.7% (active) | -49.6% (active) | 16.7% | 6.15% (active) | -85.9% (active) | 33.6% | -93.7% (active) | -70.6% (active) | -83.3% (active) | -88.7% (active)
CCCCCCCCOC(=O)c1ccc(O)c(OC)c1 | 105% | 97.7% | 78.8% | 93.2% | 85.8% | 78% | 97.1% | 92% | 59.3% | 105%
CC(=O)OCCCCCNc1ccccc1 | 107% | 99.2% | 103% | 107% | 100% | 100% | 106% | 106% | 100% | 106%
Nc1nc(N)nc(NCc2ccccc2)n1 | 97.6% | 101% | 96.5% | 107% | 105% | 105% | 103% | 101% | 101% | 106%
